SMILES strings stand for the structures. Values without a mark were called inactive. Records with an inconclusive call do not appear. Active and inactive are the calls of the source. Unless noted, calls come from the whole dose curve; as a rule, active = well fitted curve in either direction with a large enough effect (not every such curve was filed as active); inconclusive = small, poorly fitted or top-dose-only effect, or another doubt; inactive = flat fitted curve, though single readings scatter.

Assay [1] has as its target Lysosomal acid glucosylceramidase (Homo sapiens) (UniProt P04062). The assay can be described thus: Glucocerebrosidase-p2 (AID 348; in the data active = potency below about 10 µM; note: potency is the fitted concentration of half-maximal effect). The following applies: purified GBA, blue fluorogenic substrate, 40 min. Summed up:
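Normal human glucocerebrosidase (0.2 nM) with blue fluorogenic substrate (80 uM final) in citrate/phosphate pH 5.9 with 10mM sodium taurocholate, 0.01% tween-20; 40 min RT, NaOH/glycine stop; fluorescence Ex 365/Em 440; AC50 from a titration from 0.6 nM upwards.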

The nature of assay [2]: AP1 Signaling Pathway (AID 357). Note: % is set by controls: 0 for no effect and ±100 for the full control effect. The following applies: ME-180 AP-1-bla reporter, EGF-induced, beta-lactamase ratio, 5 h; at 7.69 µM (top of the series) unless noted. In short, it runs like this: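 First, ME-180 AP-1-bla cells were cultured overnight at 37 °C in low-serum Opti-MEM. Next, titrated compounds with EC50 EGF were incubated 5 hours. Finally, CCF4 was added for 2.5 hours and the 460/530 nm ratio recorded.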

Assay [3] deals with Cytochrome P450 1A2 (Homo sapiens) (UniProt P05177). The assay can be described thus: p450-cyp1a2 (AID 410; calls by dose curve; note: potency is the fitted concentration of half-maximal effect;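 for activity change, negative = inhibition: -100% = full effect of reference inhibitor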). The settings on record: recombinant CYP1A2, luciferin-ME demethylation, luminescence; series mostly up to 11.4 µM. In short, it runs like this: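 20nM CYP1A2, 100uM Luciferin-ME (=Km), 100mM KPO4; cpd 10 min RT; +NADPH regen, 60 min RT; stop/detect 20 min; luminescence. Normalized to furafylline 57 uM = full inhibition.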
Cytochrome P450 1A2 (Homo sapiens), sequence (P05177 whole entry, looked up): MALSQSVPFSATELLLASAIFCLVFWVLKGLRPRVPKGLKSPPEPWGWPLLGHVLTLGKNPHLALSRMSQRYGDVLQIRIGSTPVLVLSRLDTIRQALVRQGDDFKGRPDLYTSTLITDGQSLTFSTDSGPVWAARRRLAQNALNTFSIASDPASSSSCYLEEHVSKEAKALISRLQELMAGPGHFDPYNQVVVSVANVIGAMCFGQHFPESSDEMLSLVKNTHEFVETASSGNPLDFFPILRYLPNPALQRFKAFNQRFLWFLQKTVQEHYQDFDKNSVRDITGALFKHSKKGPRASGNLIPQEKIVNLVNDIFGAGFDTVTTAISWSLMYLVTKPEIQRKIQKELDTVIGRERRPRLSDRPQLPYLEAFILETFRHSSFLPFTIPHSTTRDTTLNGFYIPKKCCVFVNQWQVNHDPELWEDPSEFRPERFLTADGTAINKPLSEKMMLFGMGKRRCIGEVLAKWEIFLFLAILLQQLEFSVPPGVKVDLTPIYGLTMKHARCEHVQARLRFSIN

A short description of assay [4]: NFAT Signaling Pathway (AID 444).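 Note: carbachol stimulus at about its EC50 of 1 µM final; % is set by controls: 0 for no effect and ±100 for the full control effect.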 The settings on record: Jurkat NFAT-bla M1, carbachol, beta-lactamase ratio, 5 h; at 7.69 µM (top of the series) unless noted. In short, it runs like this: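 Jurkat cells with NFAT-driven β-lactamase reporter and co-expressed M1 receptor, stimulated with carbachol (final 1 uM, ~EC50), compound titration, 5 h at 37 °C. CCF4 loaded 1 h at RT; 460/530 nm ratio gave %activity and AC50.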

Assay [5] can be described thus: Stat Signaling Pathway (AID 446).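 Note: ME-180 cervical cancer cells given 40 pM IL-6 alongside compound; SIE-controlled beta-lactamase reporter measured as 460/530 nm FRET emission ratio; % is set by controls: 0 for no effect and ±100 for the full control effect.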 The following applies: ME-180 (cervical carcinoma) SIE beta-lactamase reporter, IL-6 stimulated, 5 h; at 7.69 µM (top of the series) unless noted. Summed up: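 Compound effects on IL-6-induced STAT reporter activity were measured in ME-180 cells. After overnight culture, cells were co-treated with 40 pM IL-6 for 5 hrs before beta-lactamase substrate loading at room temperature.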

Assay [6] deals with Glucocorticoid receptor (Homo sapiens) (UniProt P04150). The assay can be described thus: GR-GFP Redistribution (AID 450;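 active = compounds whose dose series gives a full or clear partial fitted curve of increased nuclear translocation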; note: potency is the fitted concentration of half-maximal effect). The settings on record: U2OS GR-GFP nuclear translocation, laser cytometry, 2 h.
Glucocorticoid receptor (Homo sapiens), sequence (P04150 whole entry, looked up, the tested form may be a part): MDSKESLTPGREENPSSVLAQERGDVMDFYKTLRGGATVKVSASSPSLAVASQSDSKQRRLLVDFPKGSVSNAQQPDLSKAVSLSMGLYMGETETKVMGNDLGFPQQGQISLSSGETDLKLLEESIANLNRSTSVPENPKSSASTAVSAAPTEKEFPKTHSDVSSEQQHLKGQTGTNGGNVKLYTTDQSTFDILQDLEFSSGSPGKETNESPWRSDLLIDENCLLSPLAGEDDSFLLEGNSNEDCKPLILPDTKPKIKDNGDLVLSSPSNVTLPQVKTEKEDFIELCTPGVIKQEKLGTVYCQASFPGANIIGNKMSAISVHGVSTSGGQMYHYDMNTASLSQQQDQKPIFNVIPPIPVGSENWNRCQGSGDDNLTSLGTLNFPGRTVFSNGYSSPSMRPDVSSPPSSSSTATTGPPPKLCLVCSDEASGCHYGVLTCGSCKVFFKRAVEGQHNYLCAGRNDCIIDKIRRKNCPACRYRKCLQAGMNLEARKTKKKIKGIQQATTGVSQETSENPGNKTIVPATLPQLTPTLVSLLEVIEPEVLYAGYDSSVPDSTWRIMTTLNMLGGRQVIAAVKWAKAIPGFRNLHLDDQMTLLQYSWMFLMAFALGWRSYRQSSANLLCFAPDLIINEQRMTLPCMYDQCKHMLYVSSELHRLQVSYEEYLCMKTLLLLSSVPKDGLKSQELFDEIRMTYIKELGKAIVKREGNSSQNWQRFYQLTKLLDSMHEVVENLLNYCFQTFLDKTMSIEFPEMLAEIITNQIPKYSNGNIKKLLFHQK
Assay [7] shares this target. The assay can be described thus: GR-EFC Redistribution (AID 451; calls by dose curve; note: potency is the fitted concentration of half-maximal effect). The settings on record: CHO-K1 GR-EFC translocation, beta-gal luminescence, 2 h. In short, it runs like this: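 CHO-K1 cells expressing nuclear EA and GR-ED fragments of b-gal; compounds titrated up to 46 uM final, 2 h at 37 C. GR nuclear translocation read as complemented b-gal luminescence after 1 h RT detection.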

Assay [8] deals with Mitogen-activated protein kinase 10 (Mus musculus) (UniProt Q61831). Description: JNK3 AlphaScreen Assay (AID 530).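 Note: kinase came from lysate of stimulated human HepG2 cells; signal reports phosphorylation of biotinylated GST-cJun 1-79 at Ser73 with 10 µM ATP; % is set by controls: 0 for no effect and ±100 for the full control effect.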 The following applies: JNK3 lysate, c-Jun phosphorylation; series mostly up to 11.4 µM. Summed up: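 HepG2 lysate (IL-1b/TNFa pre-activated) + biotin-GST-cJun 1-79 + anti-pSer73 cJun; cpd titration, 15 min RT; ATP 10 uM start; Tris pH 7.6, MgCl2, DTT, vanadate; beads in EDTA buffer; AlphaScreen.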
Background: Bead proximity is the source of the signal in Alpha formats.

The target in assay [9] is 3',5'-cyclic-AMP phosphodiesterase 4B (Homo sapiens) (UniProt Q07343). The assay can be described thus: qHTS Assay for Inhibitors of PDE-IV (AID 607; active = well fitted activation curve with a large enough effect in the main read-out, with a control signal flat, not every such curve was filed as active; note: % of control where 0% means no effect). The settings on record: HEK293 ACTOne CNG channel cells, membrane potential fluorescence; series mostly up to 22.9 µM. Summed up:
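ACTOne HEK293 cells carry a modified cAMP-gated CNG channel and express endogenous PDE4; plated 1000 cells/well, compounds up to 22.9 uM final. Membrane-potential dye fluorescence (ex 535/em 590) was read; parental cells received 10 uM forskolin + 100 uM RO 20-1724.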
A general note: In qHTS, concentration-response curves come from the screen itself.

3',5'-cyclic-AMP phosphodiesterase 4B (Homo sapiens), sequence (Q07343 whole entry, looked up): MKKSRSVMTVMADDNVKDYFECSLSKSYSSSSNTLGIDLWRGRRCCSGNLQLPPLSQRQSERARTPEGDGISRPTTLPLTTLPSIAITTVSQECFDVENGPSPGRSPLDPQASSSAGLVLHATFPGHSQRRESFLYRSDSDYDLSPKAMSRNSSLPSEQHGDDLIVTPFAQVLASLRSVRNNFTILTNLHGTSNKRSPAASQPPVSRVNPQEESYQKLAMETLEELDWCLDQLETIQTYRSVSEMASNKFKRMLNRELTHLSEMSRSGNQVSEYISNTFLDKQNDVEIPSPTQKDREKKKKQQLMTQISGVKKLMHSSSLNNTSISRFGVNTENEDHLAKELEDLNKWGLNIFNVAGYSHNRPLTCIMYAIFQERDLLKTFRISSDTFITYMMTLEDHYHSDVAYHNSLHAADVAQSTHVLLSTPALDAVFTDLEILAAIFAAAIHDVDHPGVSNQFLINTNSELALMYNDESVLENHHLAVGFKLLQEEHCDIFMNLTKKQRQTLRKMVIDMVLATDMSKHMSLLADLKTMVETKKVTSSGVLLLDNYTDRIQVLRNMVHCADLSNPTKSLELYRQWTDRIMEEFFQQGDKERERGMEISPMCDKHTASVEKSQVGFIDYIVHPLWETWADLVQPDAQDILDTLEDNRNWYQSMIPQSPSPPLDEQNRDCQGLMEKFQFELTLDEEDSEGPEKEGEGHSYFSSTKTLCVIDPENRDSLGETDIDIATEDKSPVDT
Lysosomal acid glucosylceramidase (Homo sapiens), sequence (P04062 whole entry, looked up): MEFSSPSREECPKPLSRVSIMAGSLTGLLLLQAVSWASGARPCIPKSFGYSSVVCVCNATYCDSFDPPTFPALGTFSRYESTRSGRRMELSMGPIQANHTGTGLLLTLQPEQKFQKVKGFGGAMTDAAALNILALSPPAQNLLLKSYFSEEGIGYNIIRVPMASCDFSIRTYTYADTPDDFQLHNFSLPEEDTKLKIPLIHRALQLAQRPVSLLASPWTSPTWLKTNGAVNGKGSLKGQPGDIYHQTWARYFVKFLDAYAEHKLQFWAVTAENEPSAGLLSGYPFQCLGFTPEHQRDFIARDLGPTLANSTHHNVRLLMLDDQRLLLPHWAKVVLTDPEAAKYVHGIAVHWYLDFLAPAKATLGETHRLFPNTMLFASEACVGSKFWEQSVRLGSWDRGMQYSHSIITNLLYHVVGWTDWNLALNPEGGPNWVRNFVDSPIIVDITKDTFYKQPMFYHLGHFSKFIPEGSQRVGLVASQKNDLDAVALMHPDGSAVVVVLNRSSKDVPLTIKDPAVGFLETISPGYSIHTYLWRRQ

Regarding `c1ccc(CCNc2ccccn2)nc1`, the Potency in assay [1] is over 11.4 µM; in assay [3] it was 5.01 µM (active); in assay [6], over 46 µM; in [7], over 9.22 µM. For the same compound, the activity change, negative = inhibition was -8.73% in assay [2] and 2.35% in assay [4]. Also, in assay [5], the activity, negative = inhibition was -1.9%. The Potency result in assay [8] and in assay [9] was “inactive” each time.
Consider `N#CCCn1c(=O)c(-c2ccccc2)nc2cnc(Oc3cccc(Cl)c3)nc21`, for which the Potency in assay [1] is over 11.4 µM; in assay [3] it was 2.51 µM (active); in [6] it was over 9.22 µM; in [7] it was over 46 µM. The activity change, negative = inhibition was -25.4% in [2] and -23.9% in assay [4]. Further, in [5], the activity, negative = inhibition was -4.6%. The Potency entry in [8] and in assay [9] was “inactive” each time.
As for `CN(C)Cc1cc(Cl)c(O)c(CN(C)C)c1`, the Potency was over 11.4 µM in [1], over 46 µM in assay [6] and over 9.22 µM in assay [7]. The activity change, negative = inhibition in assay [2] was 0.0803%; in assay [4], 15.1%. For the same compound, the Potency result in assay [3], in [8] and in assay [9] was “inactive” throughout. In addition, the activity, negative = inhibition in [5] is -1.91%.
For `CC(=O)Nc1ccc(S(=O)(=O)N=S(C)C)cc1`, the Potency in assay [1] was over 11.4 µM; in [6] it was over 46 µM; in assay [7], over 9.22 µM. In addition, the activity change, negative = inhibition was 4.76% in assay [2], -15.9% [at 2.29 µM] in [3] and 3.98% in assay [4]. Besides, the activity, negative = inhibition in assay [5] is -3.32%. For the same compound, the Potency result in assay [8] and in [9] was “inactive” in each case.
With `CC[C@](N)(C(=O)O)C(C)C`, the Potency was over 11.4 µM in assay [1], over 46 µM in [6] and over 9.22 µM in assay [7]. Moreover, the activity change, negative = inhibition is 6.23% in assay [2] and -9.09% in assay [4]. For the same compound, the Potency entry in assay [3], in assay [8] and in [9] was “inactive” throughout. Besides, in assay [5], the activity, negative = inhibition was -6.84%.
For `Cc1[nH]c2ccccc2c1-c1cc(-c2cc(-c3c(C)[nH]c4ccccc34)nc(N)n2)nc(N)n1`, the Potency in [1] was over 11.4 µM; in assay [3], 0.398 µM (active); in [6], over 46 µM; in assay [7] it was over 9.22 µM. For the same compound, the activity change, negative = inhibition in [2] is -6.63%; in assay [4], 1.59%. For the same compound, the activity, negative = inhibition in [5] was -4.41%. In addition, the Potency entry in [8] and in assay [9] was “inactive” each time.
With `O=C(O)CSc1ncccc1[N+](=O)[O-]`, the Potency was over 11.4 µM in assay [1], over 46 µM in assay [6] and over 9.22 µM in assay [7]. Besides, the activity change, negative = inhibition in [2] is 6.57%; in assay [4], 2.05%. In addition, the Potency result in assay [3], in [8] and in [9] was “inactive” throughout. In addition, the activity, negative = inhibition in [5] is 1.22%.
For the compound `OC[C@@H](O)CNc1ncnc2ccccc12`, the figures for the Potency in [1], in assay [6] and in assay [7] were over 11.4 µM, over 46 µM and over 9.22 µM, respectively. Besides, the activity change, negative = inhibition was -1.31% in [2] and 9.96% in assay [4]. Also, the Potency entry in assay [3], in assay [8] and in assay [9] was “inactive” throughout. For the same compound, the activity, negative = inhibition in assay [5] was 2.66%.
Turning to `O=C(O)CCCSc1nc2ccccc2s1`, the Potency in [1] is over 11.4 µM; in [6], over 46 µM; in assay [7], over 9.22 µM. Further, the activity change, negative = inhibition in assay [2] is 1.43%; in [4] it was -19.5%. For the same compound, the Potency result in assay [3], in [8] and in assay [9] was “inactive” in each case. The activity, negative = inhibition in assay [5] was 4.62%.
In the case of `CC12CC[C@@H]3c4ccc(OP(=O)(O)O)cc4CCC3C1CCC2=O` (some centres undefined), the Potency is over 11.4 µM in [1], over 46 µM in [6] and over 9.22 µM in assay [7]. Besides, the activity change, negative = inhibition in [2] was 2.65%; in [3], -13.4% [at 2.29 µM]; in assay [4], 10.4%. Further, the activity, negative = inhibition in assay [5] was -5.93%. For the same compound, the Potency result in [8] and in [9] was “inactive” each time.
As to `Nc1ncnc2c1ncn2CCCCC(=O)O`, the Potency in assay [1] was over 11.4 µM; in assay [6], over 46 µM; in [7], over 9.22 µM. The activity change, negative = inhibition in assay [2] is 10.7%; in assay [4], 13.9%. In addition, the Potency result in [3], in assay [8] and in assay [9] was “inactive” each time. The activity, negative = inhibition in [5] is -0.241%.
`CC(C)[C@]1(Cl)CC[C@@H]2[C@]3(C)CCC[C@@](C)(C(=O)O)[C@H]3C[C@H](Cl)[C@@]2(Cl)[C@H]1Cl`: the Potency in assay [1] was over 11.4 µM; in assay [6] it was over 46 µM; in assay [7] it was over 9.22 µM. Besides, the results for the activity change, negative = inhibition in [2] and in assay [4] were -2.07% and 0.923%, respectively. Also, the Potency result in assay [3], in [8] and in assay [9] was “inactive” in each case. In assay [5], the activity, negative = inhibition was 0.27%.
Turning to `CO[C@@H](NC(N)=O)C(=O)O`, the Potency in [1] was over 11.4 µM; in assay [6], over 46 µM; in assay [7], over 9.22 µM. Further, the results for the activity change, negative = inhibition in assay [2], in [3] and in [4] were -1%, -6.4% [at 2.29 µM] and 1.38%, respectively. Moreover, in [5], the activity, negative = inhibition is 8.15%. For the same compound, the Potency result in [8] and in assay [9] was “inactive” each time.
Consider `S=c1nc[nH]c2c1ncn2Cc1ccco1`, for which the Potency in assay [1] was over 11.4 µM; in [6] it was over 46 µM; in assay [7], over 9.22 µM. The activity change, negative = inhibition in assay [2] is 8.99%; in assay [4] it was -0.242%. Besides, the Potency entry in assay [3], in assay [8] and in [9] was “inactive” in each case. For the same compound, the activity, negative = inhibition in [5] is 5.55%.
With `O=C(O)c1ccc(NS(=O)(=O)Cc2ccccc2)cc1`, the Potency in assay [1] was over 11.4 µM; in assay [6], over 46 µM; in assay [7] it was over 9.22 µM. Besides, the activity change, negative = inhibition was 6.38% in [2] and -0.542% in assay [4]. Besides, the Potency entry in [3], in [8] and in assay [9] was “inactive” each time. For the same compound, the activity, negative = inhibition in assay [5] was -0.621%.
With `[Cu].[O-]/N=C1/C(=[OH+])Nc2ccccc21.[O-]Nc1c(O)[nH]c2ccccc12`, the Potency in [1] is over 11.4 µM; in assay [6], over 46 µM; in [7], over 9.22 µM. The activity change, negative = inhibition was 3.32% in assay [2], -20.1% [at 2.29 µM] in [3] and 13.2% in assay [4]. Further, the activity, negative = inhibition in [5] was 5.41%. Moreover, the Potency entry in assay [8] and in assay [9] was “inactive” in each case.

(Values after PubChem BioAssay (NCATS).)
